Out of some 200,000 compounds screened, about 18,000 (9%) were called active. For the sample, actives were picked, then their nearest neighbours and some compounds at random. A number with no mark means an inactive call. No stated cut-off is given here; in the data, active means inhibition above about 50%; inactive means the rest.
Assay: Leishmania major promastigote growth inhibition, primary screen (AID 1063);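 further: promastigotes grown with compound for 44 hours at 28 °C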
Settings: Leishmania major promastigotes, resazurin fluorescence viability; at 10 µM; stronger effect = higher value

SMILES	inhibition
O=C(NCc1ccccc1)C1CCCN(c2nc3ccsc3c(=O)s2)C1 (stereo unspecified)	-5.75%
CCN(CC)CCN(C(=O)c1ccc(N2C(=O)CCC2=O)cc1)c1nc2cc3c(cc2s1)OCO3	4.38%
O=C(CN1C(=O)c2cccc3cccc1c23)Nc1ccccc1	-9.01%
CC1(C)CN(c2ccc(-c3ccnc4ncnn34)cc2)C1=O	8.31%
CCOc1cccc2c1OC1(CCCCC1)N1N=C(c3cccnc3)CC21 (stereo unspecified)	57.3% (active)
CN(C(=O)CSc1nnc(Nc2ccccc2)s1)C1CCS(=O)(=O)C1 (stereo unspecified)	-3.39%
Cc1cc(N/N=C/c2ccccc2F)c2ccccc2n1	12.3%
C/C=C/c1ccc(OCC(O)CN2CCCCCCC2)c(OC)c1 (stereo unspecified)	-0.01%
Cc1ccc(-c2nc3c(cnn3-c3ccccc3)c(=O)o2)cc1	-4.66%
N#CCSc1nn(-c2ccc(F)cc2)c(=S)s1	-4.75%
COc1ccc(-c2ccc(CCC(=O)O)n2-c2ccc(O)cc2)cc1	-1.18%
Cc1cc(C)c2nc(SCC(=O)N(C)C3CCS(=O)(=O)C3)cc(C)c2c1 (stereo unspecified)	0.72%
Cn1c(=O)n(C)c(=O)n(CC(=O)N2CCCCC2)c1=O	-4.15%
Cc1ccc(F)cc1NC(=O)c1ccc2c(c1)OCO2	-6.66%
CCOc1c(OC)cc(C2C(C#N)=C(N)Oc3n[nH]c(-c4ccncc4)c32)cc1OC (stereo unspecified)	6.78%
CN(C)CCOc1cccc(Br)c1	-3.33%
COCCCn1c(CCC(=O)O)ccc1-c1ccc(F)cc1	2.69%
O=C(COC(=O)/C=C/c1cccc(Cl)c1)NCCc1ccccc1	53.4% (active)
Cc1ccc(OCCCC(=O)N2CCOCC2)c(C)c1	-2.9%
CCc1cccc(NC(=O)CCC(=O)O)c1	52.3% (active)
Cc1c(C2=CCN(S(=O)(=O)c3ccc(Cl)cc3)CC2)c2ccccc2n1C	54.9% (active)

SMILES	inhibition
Cc1ccc(/C=N/NC(=O)COc2ccccc2-c2ccccc2)cc1	4.74%
CCc1ccc(OCC(=O)OCC(=O)c2c(N)n(C)c(=O)n(C)c2=O)cc1	-8.87%
O=C(Nc1ccc(Sc2ccc(Br)cc2)cc1)c1ccco1	-2.45%
Cc1cccc(C(=O)OC(C)CN2CCN(C)CC2)c1 (stereo unspecified)	3.94%
CCSc1nc2c(c(=O)[nH]1)C(c1cccnc1)C(C(=O)OC(C)C)=C(C)N2 (stereo unspecified)	56% (active)
O=C(C1CCN(C2CCN(Cc3ccc4cc(F)ccc4n3)CC2)CC1)N1CCCC1	48.3%
O=C(Nc1ccccc1)Nc1ccccc1C(=O)NCc1ccco1	4.53%
OC(COc1ccccc1)Cn1cc(Br)cn1 (stereo unspecified)	-7.06%
N#C/C(=C\c1ccc(N2CCOCC2)o1)C(=O)N1CCOCC1	39.9%
Fc1cccc2ncnc(OCc3ccccc3)c12	-9.83%
Clc1ccc(CN2CCN(/N=C/c3cccnc3)CC2)cc1	8.51%
CCO[C@H]1OC(C(=O)N2CCCCCCC2)=C[C@@H](c2ccc(C(F)(F)F)cc2)[C@@H]1CCCO	-8.31%
CC(C)(C)CC(C)(C)NCC(O)COCCOc1ccc(Br)cc1 (stereo unspecified)	96.6% (active)
O=C(NNC(=O)c1ccc(Cl)cc1Cl)c1cccs1	-10.1%
O=C(NC(=S)Nc1ccc(S(=O)(=O)N2CCOCC2)cc1)c1ccccc1[N+](=O)[O-]	5.68%
O=c1[nH]c(CN2CCOCC2)nc2cc(Cl)ccc12	-9.96%
COc1ccc(-c2csc(N3CCN(Cc4ccc5c(c4)OCO5)CC3)n2)cc1	76.3% (active)
Cc1cccc(-n2c(N)cc(=O)nc2SC(C)C(=O)NC2CCCCC2)c1 (stereo unspecified)	55.9% (active)
CC(C(=O)NC1CCCC1)N(c1ccc(Oc2ccccc2)cc1)S(C)(=O)=O (stereo unspecified)	29.4%
COC(=O)COc1ccc(C2NC(=O)NC(C)=C2C(=O)NCc2ccccc2)cc1OC (stereo unspecified)	-7.17%
CC1CCN(c2ccc([N+](=O)[O-])cc2C(N)=O)CC1	-3.26%

SMILES	inhibition
COc1ccc(/C=C(\NC(=O)c2ccc(OC)c(OC)c2)C(=O)NCCc2c[nH]c3ccccc23)cc1	16%
OCCNc1nc2ccccc2n1-c1ncnc2sc3c(c12)CCC3	60.8% (active)
O=c1[nH]c(N2CCN(Cc3ccc4c(c3)OCO4)CC2)nc2c1CCCC2	0.88%
CCC(=O)Nc1sc(C(=O)Nc2ccccc2)c(C)c1C(=O)OC	0.3%
S=c1[nH]nc2c3c4c(sc3ncn12)CCCC4	72.6% (active)
COC(=O)/C(=C1\Oc2ccc(C(C)(C)C)cc2S1)C(F)(F)F	-4.31%
O=C(/C=C/c1cccc([N+](=O)[O-])c1)NCCSCc1ccco1	59.6% (active)
Cc1cc(C)cc(N(CC(=O)NCCSCc2ccco2)S(C)(=O)=O)c1	-4.83%
Cc1cnc(C(=O)N2CCCC(C(=O)c3ccc(C(F)(F)F)cc3)C2)cn1 (stereo unspecified)	3.62%
COc1cccc(OCC(O)CN2CCN(CCO)CC2)c1 (stereo unspecified)	-0.73%
COc1cccc(NC(=O)COC(=O)CCOc2ccccc2OC)c1	-0.7%
CC(NC(=O)Nc1ccccc1)C(c1cccs1)N1CCN(c2ccccc2)CC1 (stereo unspecified)	-1.95%
CN1CCN(C(=O)/C(=C\c2ccc3c(c2)OCO3)NC(=O)c2cccs2)CC1	-8.78%
COc1ccccc1CC(=O)Nc1ccc(F)cc1F	-6.42%
O=c1cc(O)c(-c2cccc(C(F)(F)F)c2)c(Cl)[nH]1	16.3%
COc1cc(CN(C)Cc2nc3cc(C(F)(F)F)ccc3c(=O)[nH]2)ccc1OC(F)F	8.36%
CCOc1ccccc1Nc1nnc(SCC(=O)Nc2cc(C)on2)s1	4.84%
COc1cc2c(cc1O)C(SC)=NC(C)(C)C2	77.2% (active)
CCOc1ccc(-c2nnc(-c3ccco3)o2)cc1	2.35%

Reference: PubChem BioAssay AID1063 (University of Pittsburgh Molecular Library Screening Center, 2008)
